Structures are written as SMILES. Hit rate of the full screen: of about 350,000 compounds, about 1,600 (0.46%) were called active.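 How the source made its calls: active means every replicate reaching a set inhibition limit, whatever the replicate mean (cut at about 25% in these data); inconclusive means mean inhibition reaches that limit but some replicates miss it; inactive means the rest.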 For the sample, actives were picked, then their nearest neighbours and some compounds at random.

The assay deals with Protein AF-9 (Homo sapiens) (UniProt P42568). In words: inhibitors of AF4 peptide binding to AF9, primary screen, biochemical, AlphaScreen, biotin-AF4 peptide, FLAG-AF9, single point (AID 651704).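 Further: 0% = plate neutral control median and 100% = total signal loss.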 The note with it: at 10 µM, stronger effect = higher value. For orientation: Alpha assays give light when donor and acceptor beads are brought close together.
Chain of Protein AF-9 (Homo sapiens) (P42568 whole entry, looked up): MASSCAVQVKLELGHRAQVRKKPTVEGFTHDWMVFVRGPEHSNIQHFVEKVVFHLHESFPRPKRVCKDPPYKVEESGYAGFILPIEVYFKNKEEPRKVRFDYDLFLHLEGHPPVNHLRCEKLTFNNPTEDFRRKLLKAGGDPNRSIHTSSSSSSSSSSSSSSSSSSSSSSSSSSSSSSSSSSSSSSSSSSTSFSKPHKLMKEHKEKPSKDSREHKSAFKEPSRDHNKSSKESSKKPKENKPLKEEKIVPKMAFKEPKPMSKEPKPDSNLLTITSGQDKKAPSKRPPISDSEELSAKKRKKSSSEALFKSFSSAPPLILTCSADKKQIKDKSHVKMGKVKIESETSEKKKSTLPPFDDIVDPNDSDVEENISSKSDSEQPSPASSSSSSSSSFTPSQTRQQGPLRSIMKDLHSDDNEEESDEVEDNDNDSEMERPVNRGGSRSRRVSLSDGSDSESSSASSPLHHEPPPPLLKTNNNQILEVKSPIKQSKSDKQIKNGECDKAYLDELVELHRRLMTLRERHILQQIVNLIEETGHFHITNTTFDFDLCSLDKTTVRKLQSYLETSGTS
For orientation: inhibition means the change of the read-out against control, counted positive when it falls. With `Cc1noc(C)c1NC(=O)N(C)C[C@@H]1OCCCC[C@H](C)Oc2ccc(NC(=O)NC3CCCCC3)cc2C(=O)N([C@H](C)CO)C[C@H]1C`, the inhibition was -0.856% (inactive). Next, `Nc1ccc(N=Nc2ccccc2Cl)c(N)n1`: 31.4% (active); `COc1ccc(C#Cc2ccc([C@@H]3[C@@H](CO)N4C(=O)CN(C(=O)c5ccc(F)cc5)C[C@@H]34)cc2)cc1`: -3.35% (inactive); `O=C(NCCCN1CCOCC1)c1cc(-c2ccc(Cl)cc2)on1`: -5.39% (inactive). Next, `C/C=C/c1ccc([C@@H]2[C@H](CO)N(CC3CCCC3)C23CN(C(=O)CC2CC2)C3)cc1`: 5.28% (inactive); `O=C(c1ccccn1)N1CC2(C1)[C@H](c1ccccc1)[C@H](CO)N2C(=O)C1CCCC1`: -1.83% (inactive). With `CN(Cc1c(F)cccc1Cl)C(=O)CNC(=O)c1ccc2c(c1)OCO2` the figure was 34.1% (active); with `CCCC#Cc1ccc([C@@H]2[C@@H](CO)N3C(=O)CN(C(=O)c4ccncc4)C[C@@H]23)cc1`, -2.52% (inactive). Consider `CN(C)C(=O)C[C@@H]1CC[C@@H](NC(=O)NC2CCCC2)[C@@H](CO)O1`, for which the inhibition was -1.49% (inactive).

Turning to `O=C(NCCCN1CCOCC1)c1ccc([N+](=O)[O-])cc1[N+](=O)[O-]`, the inhibition was -2.14% (inactive). Next, `COC(=O)c1c(C)oc(C)c1S(=O)(=O)Nc1ccc(C(C)C)cc1`: 0.192% (inactive).

For `COc1ccc2c3c(n(C)c2c1)[C@@H](CO)N(Cc1ccccc1F)CC31CCN(C(=O)C2CCOCC2)CC1`, the inhibition was 1.15% (inactive). As for `CCCNC(=O)C[C@H]1C[C@H]2c3cc(NC(=O)NC4CCCCC4)ccc3O[C@H]2[C@H](CO)O1`, the inhibition is 5.96% (inactive). Next, `COc1ccccc1NC(=O)Nc1nnc(Cc2ccc(F)cc2)s1`: 3.41% (inactive); `O=C1Nc2cc(C(=O)N3CCC(N4CCCCC4)CC3)ccc2S/C1=C\c1ccccc1`: 32.5% (active); `CCOC(=O)c1[nH]ncc1CN1CCCC(C(=O)c2ccc(OC)cc2C)C1` (configuration not stated): -1.02% (inactive). Next, `COc1ccc(S(=O)(=O)NC[C@@H]2CC[C@@H]3[C@@H](CN3Cc3cc(F)ccc3F)O2)cc1`: 17.9% (inactive).

As to `O=C(c1ccc(F)cc1)n1cc(C(=S)N2CCOCC2)c2ccccc21`, the inhibition is 9.22% (inactive).
